Results as given in PubChem BioAssay AID1159580 (chemical genetic matrix, 2015).
Several values for one entry are separate records, joined by “and”; a condition that tells them apart may be missing. Equal values may be shown once. Out of some 5,500 compounds screened, about 2,000 (36%) were called active. Another 18% or so got no clear call; they are omitted. No stated cut-off is given here; in the data, active means normalized growth mostly below about 0.91 (no sharp cut-off); inconclusive means no clear call, values can overlap the other calls; inactive means mostly above about 0.92. Some of the results follow.

Assay: chemical genetic growth profiling, strain panel (AID 1159580);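 further: tested at 20 µM; growth read once vehicle control cultures reached saturation at 30 °C; 1 = growth at the plate median or of vehicle wells; lower values mean less growth of the strain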
Conditions: S. cerevisiae deletion strains, growth OD

Measured: normalized growth

CC(=O)O[C@H]1C(=O)[C@@]2(C)C([C@H](OC(=O)c3ccccc3)[C@]3(O)C[C@H](OC(=O)[C@H](O)[C@@H](NC(=O)c4ccccc4)c4ccccc4)C(C)=C1C3(C)C)[C@]1(OC(C)=O)CO[C@@H]1C[C@@H]2O (stereo partly specified)
active: locus YDL192W, strain arf1, active compounds read low 1.14 [resistant] | locus YDR502C, strain sam2, active compounds read low 1.16 [resistant] | locus YER155C, strain BEM2 (second series), active compounds read low 0.824 | locus YHR200W, strain rpn10, active compounds read low 1.17 [resistant] | locus YIR030C, strain dcg1, active compounds read low 1.09 [resistant] | locus YJL168C, strain set2, active compounds read low 1.07 [resistant]
inactive: locus YAL013W, strain DEP1, active compounds read low 1.08 | locus YAL021C, strain ccr4, active compounds read low 0.995 | locus YAL026C, strain drs2, active compounds read low 0.979 | locus YAL030W, strain snc1, active compounds read low 1 | locus YBL061C, strain skt5, active compounds read low 1.01 | locus YBR009C, strain hhf1, active compounds read low 0.989 | locus YBR021W, strain FUR4, active compounds read low 1.05 | locus YBR023C, strain chs3, active compounds read low 1.01 | locus YBR171W, strain sec66, active compounds read low 0.991 | locus YBR229C, strain ROT2, active compounds read low 1.02 | locus YBR231C, strain swc5, active compounds read low 1.02 | locus YBR279W, strain paf1, active compounds read low 0.994 | locus YCL011C, strain gbp2, active compounds read low 1.02 | locus YCL016C, strain dcc1, active compounds read low 1.04 | locus YCL029C, strain bik1, active compounds read low 1.05 | locus YCL061C, strain MRC1, active compounds read low 1.01 | locus YCL069W, strain vba3, active compounds read low 1.01 | locus YCR088W, strain abp1, active compounds read low 1 | locus YDL005C, strain med2, active compounds read low 1 | locus YDL035C, strain GPR1, active compounds read low 1.06 | locus YDL040C, strain nat1, active compounds read low 1 | locus YDL074C, strain BRE1, active compounds read low 1.05 | locus YDL101C, strain DUN1, active compounds read low 1.03 | locus YDL134C, strain PPH21, active compounds read low 1.03 | locus YDL185W, strain tfp1, active compounds read low 0.936 | locus YDR001C, strain nth1, active compounds read low 1.02 | locus YDR069C, strain doa4, active compounds read low 0.975 | locus YDR101C, strain arx1, active compounds read low 1.07 | locus YDR137W, strain rgp1, active compounds read low 1.02 | locus YDR150W, strain NUM1, active compounds read low 1.03 | locus YDR159W, strain sac3, active compounds read low 0.975 | locus YDR162C, strain NBP2, active compounds read low 1.04 | locus YDR195W, strain ref2 0.994 | locus YDR297W, strain sur2, active compounds read low 0.996 | locus YDR318W, strain mcm21, active compounds read low 1.07 | locus YDR334W, strain swr1, active compounds read low 1 | locus YDR335W, strain msn5, active compounds read low 1 | locus YDR388W, active compounds read low 1.06 | locus YDR392W, strain spt3, active compounds read low 0.79 | locus YEL003W, strain gim4, active compounds read low 0.979 | locus YEL037C, strain rad23, active compounds read low 1.02 | locus YEL061C, strain CIN8 (second series), active compounds read low 0.989 | locus YEL061C, strain CIN8, active compounds read low 1.05 | locus YER015W, strain faa2, active compounds read low 0.997 | locus YER016W, strain bim1, active compounds read low 1.01 | locus YER110C, active compounds read low 1.1 | locus YER111C, strain swi4, active compounds read low 1.02 | locus YER155C, strain BEM2, active compounds read low 1.03 | locus YER167W, strain BCK2, active compounds read low 1.04 | locus YFR010W, strain ubp6, active compounds read low 0.988 | locus YGL078C, strain dbp3, active compounds read low 1.02 | locus YGL086W, strain mad1, active compounds read low 0.944 | locus YGL167C, strain pmr1, active compounds read low 0.994 | locus YGL173C, strain kem1, active compounds read low 1 | locus YGL227W, strain vid30, active compounds read low 1.02 | locus YGL240W, strain doc1, active compounds read low 0.968 | locus YGL248W, strain PDE1, active compounds read low 1.03 | locus YGL253W, strain hxk2, active compounds read low 0.95 | locus YGR078C, strain PAC10, active compounds read low 1.04 | locus YGR135W, strain pre9, active compounds read low 1.05 | locus YGR229C, strain SMI1, active compounds read low 1.13 | locus YGR252W, strain gcn5, active compounds read low 1.13 | locus YHR013C, strain ard1, active compounds read low 0.991 | locus YHR027C, strain rpn1, active compounds read low 0.988 | locus YHR030C, strain SLT2, active compounds read low 1.03 and 0.96 | locus YHR079C, strain IRE1 (second series), active compounds read low 1.03 | locus YHR079C, strain IRE1, active compounds read low 1 | locus YHR094C, strain hxt1, active compounds read low 1.05 | locus YHR129C, strain ARP1, active compounds read low 1.03 | locus YHR142W, strain chs7, active compounds read low 1 | locus YIL066C, strain RNR3, active compounds read low 1.03 | locus YIL073C, strain SPO22, active compounds read low 1.04 | locus YIL125W, strain kgd1, active compounds read low 1.06 | locus YJL092W, strain hpr5, active compounds read low 1.01 | locus YJL095W, strain BCK1 (second series), active compounds read low 1 | locus YJL095W, strain BCK1, active compounds read low 1.03 and 0.973 | locus YJL115W, strain asf1, active compounds read low 1.01 | locus YJL129C, strain trk1, active compounds read low 0.992 | locus YJL134W, strain LCB3, active compounds read low 1.03 | locus YJL154C, strain vps35, active compounds read low 1 | locus YJL164C, strain tpk1, active compounds read low 0.969 | locus YJL166W, strain qcr8, active compounds read low 1.01 | locus YJL187C, strain SWE1 (second series), active compounds read low 1.03 | locus YJL187C, strain SWE1, active compounds read low 0.986 | locus YJR043C, strain POL32, active compounds read low 1.06
